{"source": "PubChem BioAssay (NCI)", "note": "This is part of a sample that, as a whole, favours compounds with a hit. Of some 79,000 tested, about 15% had one in any assay. Unmarked numbers belong to inactive results. Calls of active or inactive are those of the source. No stated cut-off is given here; in the data, active means growth inhibition above about 70%; inactive means the rest.", "data": [{"assay": "NCI Yeast Anticancer Drug Screen. Data for the rad50 strain (AID 155);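 further: 0% = growth of vehicle-only cultures of the same strain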", "conditions": "S. cerevisiae rad50 strain growth inhibition; at 50.0 µM; active compounds read high", "outline": "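Vehicle-treated cultures provide the reference for the growth inhibition reported for compound-exposed, repair-deficient yeast.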", "values": [{"smiles": "Cc1cccc(C(C)C)c1NC(=O)/C(Cc1c([N+](=O)[O-])cccc1[N+](=O)[O-])=N/NC(=O)CC#N", "growth inhibition": "-0.15%"}, {"smiles": "NC1CC(=O)C(CC2C(=O)CC(N)CC2=O)C(=O)C1", "note": "(stereo not given)", "growth inhibition": "-1.3%"}, {"smiles": "CC(C)c1ccc(/C=C2\\CCC/C(=C\\c3ccc(C(C)C)cc3)C2=O)cc1", "growth inhibition": "-6.7%"}, {"smiles": "COc1cc(OC)c(OC)cc1/C=C/c1cc[n+](C)c2ccccc12", "growth inhibition": "9.1%"}, {"smiles": "O=C(NO)c1c(F)c(F)c(C(=O)NO)c(F)c1F", "growth inhibition": "-2.5%"}, {"smiles": "COc1cc(/C=N/N=C(\\N)NO)cc(Cl)c1O", "growth inhibition": "-20.4%"}, {"smiles": "[N-]=[N+]=NC(=O)c1cccc2c1Cc1ccccc1-2", "growth inhibition": "8.85%"}, {"smiles": "O=[S@]1Nc2cc(N=Nc3ccccc3)ccc2S1", "growth inhibition": "-3.45%"}, {"smiles": "Nc1ccc2c(c1)Cc1c-2cc(Br)c(N)c1Br", "growth inhibition": "4.95%"}, {"smiles": "N#C/C(=C\\c1ccccn1)c1ccc(Cl)cc1", "growth inhibition": "3.15%"}, {"smiles": "CC1(C)C2CCC(I)(C2)C1I", "note": "(stereo not given)", "growth inhibition": "10.9%"}, {"smiles": "CC1=Nc2ccccc2NC2(C1)C(C1COC(C)(C)O1)OC1OC(C)(C)OC12", "note": "(stereo not given)", "growth inhibition": "9.95%"}, {"smiles": "COc1ccccc1NC(=O)C1=C(C)NC(C)=C(C(=O)Nc2ccccc2OC)C1c1c(Cl)cccc1Cl", "growth inhibition": "15.6%"}, {"smiles": "CN(C)CCOC(=O)COc1ccc(Cl)cc1", "growth inhibition": "-10.2%"}, {"smiles": "Cc1ccc(C(C)(O)C2CC2)cc1", "note": "(stereo not given)", "growth inhibition": "-11.4%"}, {"smiles": "CCCCCCCCCCCCCCCCCCCOc1ccc(OCCCCCCCCCC)cc1", "growth inhibition": "33.9%"}, {"smiles": "COC(C)C(NC=O)C(=O)O", "note": "(stereo not given)", "growth inhibition": "18.8%"}, {"smiles": "Nc1cc(Cl)c(I)c(Cl)c1", "growth inhibition": "-4.5%"}, {"smiles": "O=C1N=C2SC(=S)NC(=S)N2NC12c1ccccc1-c1ccccc12", "growth inhibition": "30.1%"}, {"smiles": "CC1C(=O)CCC2C1(C)CCC1C2(C)CCC2(C)C3CC(C)(C)CCC3(C)CCC12C", "note": "(stereo not given)", "growth inhibition": "18.4%"}, {"smiles": "O=C(/C=C/c1ccc(Cl)c(Cl)c1)c1ccc2ccccc2c1", "growth inhibition": "28.2%"}, {"smiles": "CC(=O)CC(=O)CC(C)C.CC(=O)CC(=O)CC(C)C.[Cu]", "growth inhibition": "17.2%"}, {"smiles": "C/C=C1\\CN2CCc3c([nH]c4ccccc34)C2C=C1CCO", "note": "(stereo not given)", "growth inhibition": "-19.1%"}, {"smiles": "C=CCCCC(C#N)c1ccc2c(c1)OCO2", "note": "(stereo not given)", "growth inhibition": "-3.25%"}, {"smiles": "C[N+](C)(C)C1CC([N+](C)(C)C)C2c3ccccc3C21", "note": "(stereo not given)", "growth inhibition": "-15.2%"}, {"smiles": "COc1cc(C(=O)O)cc(O)c1OC", "growth inhibition": "4.95%"}, {"smiles": "CC(O)CN(CC(C)O)c1ccc2c(c1)Cc1ccccc1-2", "note": "(stereo not given)", "growth inhibition": "-13.2%"}, {"smiles": "CCCNS(C)(=O)=O", "growth inhibition": "7.25%"}, {"smiles": "CC1(c2ccncc2)NC(=O)NC1=O", "note": "(stereo not given)", "growth inhibition": "31.9%"}, {"smiles": "CC1=C(C)CC2(CC1)C(=O)C1(CCC(C)=C(C)C1)C2=O", "note": "(stereo not given)", "growth inhibition": "25.2%"}, {"smiles": "CC1CCOCO1", "note": "(stereo not given)", "growth inhibition": "-3.3%"}, {"smiles": "O=C(Nc1ccccc1)C1CC2C=CC1C2", "note": "(stereo not given)", "growth inhibition": "2.3%"}, {"smiles": "CC1(C)OCC2OC(n3cnc4c(N)nc(Cl)nc43)C(OS(C)(=O)=O)C2O1", "note": "(stereo not given)", "growth inhibition": "3.75%"}, {"smiles": "CC1(C)CC[C@]2(C(=O)O)[C@H](O)C[C@]3(C)C(=CC[C@@H]4[C@@]5(C)CC[C@H](OC6OC(C(=O)O)C(O)C(O)C6O)C(C)(C)[C@@H]5CC[C@]43C)[C@@H]2C1", "note": "(stereo not given in full)", "growth inhibition": "93.8% (active)"}, {"smiles": "O=C(NO)/C(CC(=O)c1ccc(O)cc1)=N\\O", "growth inhibition": "-8.9%"}, {"smiles": "N#CC(C#N)=CNC(=S)Nc1ccc(Cl)c(Cl)c1", "growth inhibition": "44.1%"}, {"smiles": "CC(NC(=O)C(N)CC(=O)O)C(=O)OC12CC3CC(CC(C3)C1)C2", "note": "(stereo not given)", "growth inhibition": "-55.5%"}, {"smiles": "CCOC(=O)C(CC(Nc1ccccc1)(c1ccccc1)c1ccccc1)c1ccccc1", "note": "(stereo not given)", "growth inhibition": "21.9%"}, {"smiles": "Cc1cc(N(CCC#N)CCC#N)ccc1/C=C1N=C(/C=C\\c2ccccc2)OC\\1=O", "growth inhibition": "5.5%"}, {"smiles": "COc1ccc(OC)c(NC(=O)CCCC(=O)C(C#N)c2ccccc2C)c1", "note": "(stereo not given)", "growth inhibition": "13.1%"}]}]}
